Measured values reported in PubChem BioAssay AID1851 (National Center for Advancing Translational Sciences (NCATS), 2009).
“And” between values parts separate entries of the source, which are not always exact repeats. Identical values can stand only once. The campaign covered roughly 16,000 compounds. About 5,700 (36%) were called active. Roughly 24% stayed inconclusive and do not appear here. The call rests on the fitted dose curve; in most records, active means well fitted curve in the direction sought with a large enough effect; inconclusive means small, poorly fitted or top-dose-only effect, or effect the other way; inactive means no such curve, though single readings can be large or run the other way. The list shows a part of the results. A structure can be active in one record and inactive in another.

These compounds were tested against Cytochrome P450 1A2 (Homo sapiens) (UniProt P05177) (assay: Cytochrome panel assay with activity outcomes). Conditions: recombinant CYP, pro-luciferin dealkylation, luminescence, p450-cyp1a2; series mostly up to 57.1 µM.
Sequence of Cytochrome P450 1A2 (Homo sapiens) (P05177 whole entry, looked up): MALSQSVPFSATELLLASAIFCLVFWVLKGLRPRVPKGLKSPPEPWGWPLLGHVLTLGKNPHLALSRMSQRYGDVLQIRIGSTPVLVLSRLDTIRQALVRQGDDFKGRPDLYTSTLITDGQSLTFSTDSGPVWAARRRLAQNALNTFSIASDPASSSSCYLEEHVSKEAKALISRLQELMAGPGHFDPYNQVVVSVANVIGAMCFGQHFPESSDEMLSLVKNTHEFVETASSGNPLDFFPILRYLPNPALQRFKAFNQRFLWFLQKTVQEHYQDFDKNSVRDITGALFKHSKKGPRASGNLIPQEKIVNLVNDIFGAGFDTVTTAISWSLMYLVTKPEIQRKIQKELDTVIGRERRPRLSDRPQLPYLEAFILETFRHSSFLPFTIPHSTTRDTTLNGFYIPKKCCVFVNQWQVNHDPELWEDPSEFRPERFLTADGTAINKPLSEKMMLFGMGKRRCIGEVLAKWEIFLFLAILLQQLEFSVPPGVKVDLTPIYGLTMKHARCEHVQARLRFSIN
On the % scale 0 is the no-effect control and ±100 the full control effect.

| SMILES | activity, negative = inhibition | AC50 |
| --- | --- | --- |
| COC(=O)CNC(c1ccccc1Cl)c1cc(Br)ccc1NC(=O)CCN1CCOCC1 (configuration not stated) | – | inactive |
| Cc1ccc(-c2nn(-c3ccccc3)cc2CSC(=N)N)cc1 | – | 12600 nM (active) |
| Cc1noc(C)c1C(=O)N1CCC2(CC1)CN(C(=O)Nc1cccc(F)c1)C2 | – | inactive |
| CC(C)C(O)(C(C)C)C(C)C | -8.65% [at 11.4 µM] (inactive) | – |
| COc1ccc(-n2c(=O)c(C)nc3cncnc32)cc1 | – | inactive |
| CCOC(=O)/C(=C/Nc1ccccc1)[N+](=O)[O-] | – | 2820 nM (active) |
| CCNc1ncc2nc(C)c(=O)n(CCc3ccccc3)c2n1 | – | 1580 nM (active) |
| O=C(c1cnccn1)N1CCC[C@@]2(CCN(Cc3nccs3)C2)C1 | – | inactive |
| COc1ccc([C@H](O)c2ccccn2)cc1 | -16% [at 11.4 µM] (inactive) | – |
| CO[C@@H]1COC(=O)[C@H](COCc2ccccc2)NC(=O)C/C=C\[C@@H](C)[C@H](OC)COC(=O)[C@H](COCc2ccccc2)NC(=O)C/C=C\[C@H]1C | -19.7% [at 11.4 µM] (inactive) | – |
| Cn1cccc1/C=N/NC(=O)c1sc2ccccc2c1Cl | – | 891 nM (active) |
| CCOc1ccccc1Nc1ccc(N)cc1S(=O)(=O)O | -12.6% [at 2.29 µM] (inactive) | – |
| CN(C)C(=O)c1ccc(-c2nc(Nc3ccccc3)c3ccccc3n2)cc1 | – | 398 nM (active) |
| CC1(C)S[C@@H]2[C@H](NC(=O)[C@H](C(=O)O)c3ccsc3)C(=O)N2[C@H]1C(=O)O | – | inactive |
| O=C(c1ccncc1)N1CCC2(CCN(Cc3nccs3)CC2)CC1 | – | inactive |
| CCOC(=O)CSc1n[nH]c(NC(=O)c2ccccc2)n1 | – | 10000 nM (active) |
| c1csc(CNc2nc(-c3ccoc3)nc3ccccc23)c1 | – | 316 nM (active) |
| Cc1cc(C(=O)Nc2c(C)n(C)n(-c3ccccc3)c2=O)c2ccccc2n1 | – | inactive |
| CCN1CCc2c(sc(NC(=O)c3ccc(S(=O)(=O)N4CCOCC4)cc3)c2C(=O)OC)C1 | – | inactive |
| COc1ccc2[nH]cc(CCNc3ncnc4ccc(-c5cccc(C#N)c5)cc34)c2c1 | – | 2510 nM (active) |
| CCc1ccc(N(C(=O)c2csnn2)C(C(=O)NC(C)(C)C)c2ccncc2)cc1 (configuration not stated) | – | 22400 nM (active) |
| CCc1c(O)nc(SCC(=O)NC(C)(C)C)n(-c2ccccc2)c1=O | – | inactive |

| SMILES | activity, negative = inhibition | AC50 |
| --- | --- | --- |
| CO[C@@H]1COC(=O)C/C=C\[C@H](C)COC(=O)[C@H](Cc2ccccc2)NC(=O)C/C=C\[C@H]1C | 4.04% [at 11.4 µM] (inactive) | – |
| O=C(O)C[C@H](Cc1ccccc1Cl)C(=O)O | -17.6% [at 11.4 µM] (inactive) | – |
| C=CC[C@@H]1C=C[C@@H](O/N=C\c2ccc(C(=O)N3[C@H](c4ccc(C)cc4)[C@@H](C)CC[C@H]3C(=O)OC)cc2)[C@@H](CO)O1 | -12.6% [at 11.4 µM] (inactive) | – |
| CCCCNC(=S)NNC(=O)c1csc2c1CCC(C)C2 (configuration not stated) | – | 14100 nM (active) |
| CCc1sc(N(C(=O)Cc2ccccc2)c2cccc(F)c2)nc1-c1ccc(C)cc1 | – | inactive |
| CCCCN1CCC(n2c(=O)[nH]c3ccccc32)CC1 | – | inactive |
| CCCC[C@@H]1C[C@H]1C(NC(=O)c1ccco1)c1ccc(Cl)cc1 (some centres not stated) | – | 794 nM (active) |
| COc1cccc2cc(C(=O)CC3(O)C(=O)N(Cc4ccccc4)c4ccccc43)c(=O)oc12 (configuration not stated) | – | 15800 nM (active) |
| c1cncc(CNc2nc(-c3ccc4c(c3)OCO4)nc3ccccc23)c1 | – | 100 nM (active) |
| N/N=C1/c2ccccc2N[C@H]1OC(=O)Nc1cccc(Cl)c1 | – | 794 nM (active) |
| NCCS | – | inactive |
| C=CC[C@@H]1C=C[C@H](O/N=C(\C)CCN2CCCCc3nc(C)c(C)cc32)[C@H](CO)O1 | -6.73% [at 11.4 µM] (inactive) | – |
| O=C1Nc2ccccc2/C1=N/c1sc2c(c1C(=O)NCCc1ccccc1)CCCC2 | – | 2510 nM (active) |
| CCOc1ccc(OCc2ccc(C(=O)NCc3cccnc3)o2)cc1 | – | 8910 nM (active) |
| COc1ccccc1-c1cc(Nc2ccc(F)cc2)ncn1 | – | 2000 nM (active) |
| Cc1c(/N=C/c2ccco2)n(Cc2ccccc2)c2ccccc12 | – | 1120 nM (active) |
| N#Cc1ccccc1-c1ccc2ncnc(NCCN3CCOCC3)c2c1 | – | 10000 nM (active) |
| Cc1ccc(S(=O)(=O)N=Nc2c(O)[nH]c3cc(O)c(C(=O)O)cc23)cc1 | -15.8% [at 2.29 µM] (inactive) | – |
| CN(C)Cc1ccccc1-c1cc(NC2CC2)ncn1 | – | 12600 nM (active) |
| COc1ccc(N=C2S/C(=C\c3ccc(C)s3)C(=O)N2CC(C)C)cc1 | – | inactive |
| Cc1cc(C)nc(Nc2n[nH]c(-c3cccc4ccccc34)n2)n1 | – | 4470 nM (active) |
| CCN1C(=O)[C@H]2[C@H]3[C@H](O)[C@H](O)C/C(=N/O[C@@H](C)c4cn([C@H](CO)Cc5ccccc5)nn4)[C@@H]3CC[C@@H]2C1=O | -6.67% [at 11.4 µM] (inactive) and -6.23% [at 11.4 µM] (inactive) | – |

| SMILES | activity, negative = inhibition | AC50 |
| --- | --- | --- |
| O=C(Nc1nnc(-c2ccc(Cl)cc2)o1)Nc1ccccc1Cl | – | 1580 nM (active) |
| CCCN1CCN(CCCNC(=O)Cn2nc(-c3ccc(C)cc3)ccc2=O)CC1 | – | inactive |
| CCOC(=O)c1sc2nc3c(cc2c1N)COC(C)(CC)C3 (configuration not stated) | – | 25100 nM (active) |
| c1ccc2sc(SCCSc3nc4ccccc4s3)nc2c1 | – | 794 nM (active) |
| CCOC(=O)c1c(-c2ccccc2)nc2ccccn12 | – | 1120 nM (active) |
| CCOc1cc(NC(=O)c2cccs2)c(OCC)cc1NC(=O)c1ccco1 | – | inactive |
| COC(=O)CSC1=C(C#N)C(c2cccc(F)c2)CC(=O)N1 (configuration not stated) | – | inactive |
| O=C(O)[C@@H]1[C@@H]2C[C@@H]3[C@@H](OC(=O)[C@@H]31)[C@H]2Br | -4.92% [at 11.4 µM] (inactive) | – |
| CCC(CC)C(=O)Nc1c2cnn(-c3ccccc3)c2nc(=O)n1-c1ccccc1 | – | inactive |
| Cc1cnc(CNc2nc(-c3ccc4c(c3)OCO4)nc3ccccc23)cn1 | – | 2000 nM (active) |
| CCCCC(=O)Nc1sc2c(c1C(=O)OCC)CCC(C=O)=C2Cl | – | 2510 nM (active) |
| Fc1ccc(Nc2nc(-c3ccoc3)nc3ccccc23)cc1 | – | 316 nM (active) |
| COCCNc1nc(-c2cccc(OC)c2)nc2ccccc12 | – | 200 nM (active) |
| S=C(Nc1ccc2c(c1)Cc1ccccc1-2)Nc1ccc2c(c1)Cc1ccccc1-2 | – | 200 nM (active) |
| CCCCN1CCC(COC(=O)c2cc(Cl)c(N)c3c2OCCO3)CC1 | – | 12600 nM (active) |
| O=c1cc(O)cc(/C=C\c2ccc(O)c(O)c2)o1 | – | inactive |
| Cc1cc(OCCn2cc(/C(N)=N/O)c3ccccc32)ccc1Cl | – | 2000 nM (active) |
| Cc1c(C(=O)Nc2nccs2)sc2nc(-c3cccs3)cc(C(F)(F)F)c12 | – | 1580 nM (active) |
| [N-]=[N+]=NC[C@@H]1O[C@@H](n2cnc3c(N)ncnc32)[C@@H]2O[C@@H]21 | -13.8% [at 11.4 µM] (inactive) | – |
| CCCn1nc(C(=O)NCC(C)(C)N2CCOCC2)c2ccccc2c1=O | – | inactive |
| Clc1ccc2c(NC3CCC(N4CCCCC4)CC3)ccnc2c1 (configuration not stated) | -15.7% [at 2.29 µM] (inactive) | – |
| Cc1ccc(C(=O)N/N=C\c2cccn2C)cn1 | – | 12600 nM (active) |

| SMILES | activity, negative = inhibition | AC50 |
| --- | --- | --- |
| COC(=O)[C@@H]1[C@@H](O)[C@]2(O)c3ccccc3O[C@]2(c2ccccc2)[C@H]1c1ccccc1 | -6.42% [at 11.4 µM] (inactive) | – |
| O=C1C(SCCO)=C(SCCO)C(=O)c2ccccc21 | – | 631 nM (active) |
| N/N=C1/c2ccccc2N[C@H]1OC(=O)Nc1ccccc1 | – | 501 nM (active) |
| COc1ccc(S(=O)(=O)N2CC3C4C=CC(C4)C3C2)cc1 (configuration not stated) | – | inactive |
| C#CCCCO/N=C1/C[C@@H](O)[C@@H](O)[C@@H]2[C@@H]3C(=O)N(Cc4ccccc4)C(=O)[C@H]3CC[C@H]12 | 0.662% [at 11.4 µM] (inactive) | – |
| C[C@@H]1NC(=O)C/C=C\[C@@H](C)[C@@H]2C=C[C@H](O)[C@@H](COC(=O)[C@H](C)NC(=O)C/C=C\[C@@H](C)[C@@H]3C=C[C@H](O)[C@@H](COC1=O)O3)O2 | -3.28% [at 11.4 µM] (inactive) | – |
| C[C@H](N=C(NC#N)Nc1ccncc1)C(C)(C)C | – | inactive and 15.8 µM (active) |
| O=c1c(Cc2ccccc2)c(O)nc2n1CCS2 | – | inactive |
| Nc1cccc2cc(S(=O)(=O)Nc3ccc(C(=O)O)cc3)ccc12 | 2.54% [at 11.4 µM] (inactive) | – |
| O=c1cnc2cnc(Nc3ccccc3)nc2n1CCc1ccccc1 | – | 3160 nM (active) |
| O=C(O)c1ccc(/C=N\N=C2c3ccccc3-c3ccccc32)cc1 | – | 126 nM (active) |
| CCOC(=O)N1CCC(NC(=O)CCC(=O)N2CC(C)Oc3ccc(C)cc32)CC1 (configuration not stated) | – | inactive |
| CCCNS(=O)(=O)c1ccc(OCC(=O)OC)cc1 | – | inactive |
| CCOc1ccc(-c2nnc(-c3ccncc3)o2)cc1 | – | 2510 nM (active) |
| C[C@@H]1CCC[C@H](C)N1NC(=O)c1ccc(Cl)c(S(N)(=O)=O)c1 | -0.756% [at 25.6 µM] (inactive) | – |
| COCCn1c(=O)c(C)nc2cnc(Nc3cccc(OC)c3)nc21 | – | 1000 nM (active) |
| Nc1nc(-c2cccc([N+](=O)[O-])c2)cc(-c2cc(-c3cccc([N+](=O)[O-])c3)nc(N)n2)n1 | 0.313% [at 2.29 µM] (inactive) | – |
| CC(C)NC(=O)N1CCC2(CC1)CCN(C(=O)c1ccncc1)CC2 | – | inactive |
| CNc1nc(-c2cccc(NS(C)(=O)=O)c2)nc2ccccc12 | – | 398 nM (active) |
| COC(=O)c1cc(C(=O)c2ccc(Cl)cc2Cl)cn1C | – | 2510 nM (active) |
| CN(Cc1ccco1)c1cc(-c2cccc(C#N)c2)ncn1 | – | 794 nM (active) |
